Results on five compounds are retold here after PubChem BioAssay.

Structures are written as SMILES. The source made the active and inactive calls.

The test system of assay [1] is Plasmodium falciparum Sir2 (PF13_0152, Sir2A). In words: Plasmodium falciparum Sir2A binding compounds – biochemical, small-molecule microarray, 635 nm fluorescence, primary screen (AID 1098).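 Also: score merges spot fluorescence intensity with its signal-to-noise ratio.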 As to conditions: fluorescence 635 nm, higher = more signal.
A short description of assay [2]: probe aDKK1 binding to arrayed compounds – biochemical, biotinylated probe, 635/667 nm fluorescence, primary screen (AID 1099).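 Also: score merges 667nm spot fluorescence with signal to noise across triplicate slides.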 As to conditions: small-molecule microarray, higher = more signal.
Assay [3] is described as follows: probe aCHRDL2 binding to arrayed compounds – biochemical, biotinylated probe, 635/667 nm fluorescence, primary screen (AID 1100). As to conditions: small-molecule microarray, higher = more signal.
A short description of assay [4]: change in splice reporter luminescence, either direction, cell-based, HEK293, spliceosome inhibition project, primary screen (AID 1101).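 Also: HEK293 cells carrying a splicing-competent luciferase reporter gene; test concentration not given here.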 As to conditions: HEK293 splicing luciferase reporter, 24 h, higher = more signal, called active from +8 up or from −8 down. (In general: Reporter assays use an easily measured gene product as a stand-in for the process of interest.)

The target in assay [5] is Fibroblast growth factor 10 (Homo sapiens) (UniProt O15520). The assay can be described thus: compounds binding fibroblast growth factor 10 – biochemical, small-molecule microarray, 635 nm fluorescence, primary screen (AID 1102). As to conditions: FGF10 binding, fluorescence 635 nm, higher = more signal.
Assay [6] relates to glycogen synthase kinase-3 (GSK3A per assay name; protocol says GSK3B). The assay can be described thus: compounds binding glycogen synthase kinase-3 – biochemical, small-molecule microarray, 635 nm fluorescence, GSK3A, primary screen (AID 1103). Also: the record names both GSK3A and GSK3B. To be noted: fluorescence 635 nm, higher = more signal.
The target in assay [7] is Epidermal growth factor receptor (Homo sapiens) (UniProt P00533). In words: compounds binding epidermal growth factor receptor – biochemical, small-molecule microarray, 635 nm fluorescence, primary screen (AID 1104).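 Also: score merges 667 nm emission intensity with spot signal to noise over triplicate slides.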 As to conditions: EGFR binding, higher = more signal.
The target in assay [8] is Follistatin-related protein 3 (Homo sapiens) (UniProt O95633). In words: compounds binding follistatin-related protein 3 – biochemical, small-molecule microarray, 635 nm fluorescence, primary screen (AID 1105).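 Also: score merges emission near 667 nm and signal to noise per printed spot across three slides.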 To be noted: FSTL3 binding, higher = more signal.
Assay [9] addresses Dickkopf-related protein 1 (Homo sapiens) (UniProt O94907). The assay can be described thus: small molecules binding DKK1 protein – biochemical, small-molecule microarray, 635 nm fluorescence scan, primary screen (AID 1106).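 Also: score merges emission near 667 nm with signal to noise over three replicate slides.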 To be noted: higher = more signal.
Assay [10] has as its system Inhibin beta A chain (activin A). The assay can be described thus: small molecules binding activin A – biochemical, small-molecule microarray, 635 nm fluorescence scan, primary screen (AID 1107).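 Also: mouse activin A protein probed at 4.33 µg/mL on printed slides; score merges bound-protein fluorescence near 667 nm with spot signal-to-noise.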 To be noted: INHBA, higher = more signal.
In assay [11] the test system is Human papillomavirus type 1a protein E7 (residues 44-93). The assay can be described thus: small molecules binding HPV E7 44-93 – biochemical, small-molecule microarray, residues 44-93, 635 nm fluorescence, primary screen (AID 1108).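 Also: E7 fragment applied at 1 µg/mL in TBST for 1 h at 4 C; score combines spot fluorescence with its signal to noise ratio.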 To be noted: fluorescence 635 nm, higher = more signal.
Assay [12] can be described thus: hepatitis C replication reporter changes, two-sided – Huh7 cells, luciferase reporter, HCV replication inhibitor project, primary screen (AID 1109).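 Also: huh7 hepatoma cells harbouring a luciferase neomycin HCV replicon reporter; luciferase luminescence as measure of HCV replicon replication; test concentration not given here.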 To be noted: Huh7 HCV replicon luciferase reporter, 48 h; higher = more signal.
The target of assay [13] is Left-right determination factor 2 (Homo sapiens) (UniProt O00292). The assay can be described thus: small molecules binding LEFTY2 protein – biochemical, small-molecule microarray, 635 nm fluorescence scan, primary screen (AID 1110). To be noted: higher = more signal.
Assay [14] addresses Calmodulin-1 (Homo sapiens) (UniProt P0DP23). In words: small molecules binding calmodulin-1 with EGTA – biochemical, small-molecule microarray, Cy5-labelled CALM1, profiling panel (AID 1111).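 Also: labelled calmodulin applied in Tris saline Tween buffer holding calcium plus EGTA and DTT.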 As to conditions: Cy5-CALM1 binding fluorescence, higher = more signal.
Assay [15] has the same target. In words: small molecules binding Ca-loaded calmodulin-1 – biochemical, small-molecule microarray, Cy5-labelled CALM1, plus calcium, artefact control for SMM control-protein annotation, profiling panel (AID 1112).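 Also: score merges spot fluorescence with signal to noise from triplicate slides.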 As to conditions: Cy5-CALM1 binding fluorescence, higher = more signal.
A short description of assay [16]: probe aWnt5a binding to arrayed compounds – biochemical, biotinylated probe, 635/667 nm fluorescence, primary screen (AID 1113).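 Also: score merges 667 nm fluorescence intensity with signal-to-noise per printed feature.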 As to conditions: small-molecule microarray, higher = more signal.
Assay [17] can be described thus: probe aShh binding to arrayed compounds – biochemical, biotinylated probe, 635/667 nm fluorescence, primary screen (AID 1114).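 Also: probe is biotin-labelled aShh protein from a stem cell growth factor screen; measures binding of labelled protein to compounds printed on the slide; score merges feature fluorescence at 667 nm with signal-to-noise.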 To be noted: small-molecule microarray, higher = more signal.
The nature of assay [18]: probe aNog binding to arrayed compounds – biochemical, biotinylated probe, 635/667 nm fluorescence, primary screen (AID 1115).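 Also: probe is biotinylated aNog protein used at 0.15 µg/mL for 1 h at 4 C; z-score combines 667 nm fluorescence of each spot with its signal to noise.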 As to conditions: small-molecule microarray, higher = more signal.
In assay [19] the target is Torsin-1A-interacting protein 1 (Homo sapiens) (UniProt Q5JTV8). The assay can be described thus: compound microarray binding of lysate hLAP1 – cell lysate, small-molecule microarray, COS7 lysate, 635/667 nm fluorescence, primary screen (AID 1116). As to conditions: 635 nm fluorescence, higher = more signal.
The target in assay [20] is Alpha-bungarotoxin (Bungarus multicinctus) (UniProt P60615). The assay can be described thus: compounds binding labelled alpha-BTX control protein – biochemical, small-molecule microarray, Alexa647 label, 635/667 nm fluorescence, artefact control for SMM control protein annotation, profiling panel (AID 1117). As to conditions: alpha-BTX-A647 binding fluorescence, higher = more signal.
Sequence of Alpha-bungarotoxin (Bungarus multicinctus) (P60615 whole entry, looked up): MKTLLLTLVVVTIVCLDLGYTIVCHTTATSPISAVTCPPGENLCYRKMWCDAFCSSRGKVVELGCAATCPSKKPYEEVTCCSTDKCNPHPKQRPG

Sequence of Fibroblast growth factor 10 (Homo sapiens) (O15520 whole entry, looked up): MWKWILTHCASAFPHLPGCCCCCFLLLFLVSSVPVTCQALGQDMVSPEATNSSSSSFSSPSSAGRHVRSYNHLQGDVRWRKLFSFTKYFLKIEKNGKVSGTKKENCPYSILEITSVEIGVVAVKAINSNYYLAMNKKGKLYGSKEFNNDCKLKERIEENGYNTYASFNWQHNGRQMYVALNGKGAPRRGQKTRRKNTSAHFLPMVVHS
Sequence of Torsin-1A-interacting protein 1 (Homo sapiens) (Q5JTV8 whole entry, looked up): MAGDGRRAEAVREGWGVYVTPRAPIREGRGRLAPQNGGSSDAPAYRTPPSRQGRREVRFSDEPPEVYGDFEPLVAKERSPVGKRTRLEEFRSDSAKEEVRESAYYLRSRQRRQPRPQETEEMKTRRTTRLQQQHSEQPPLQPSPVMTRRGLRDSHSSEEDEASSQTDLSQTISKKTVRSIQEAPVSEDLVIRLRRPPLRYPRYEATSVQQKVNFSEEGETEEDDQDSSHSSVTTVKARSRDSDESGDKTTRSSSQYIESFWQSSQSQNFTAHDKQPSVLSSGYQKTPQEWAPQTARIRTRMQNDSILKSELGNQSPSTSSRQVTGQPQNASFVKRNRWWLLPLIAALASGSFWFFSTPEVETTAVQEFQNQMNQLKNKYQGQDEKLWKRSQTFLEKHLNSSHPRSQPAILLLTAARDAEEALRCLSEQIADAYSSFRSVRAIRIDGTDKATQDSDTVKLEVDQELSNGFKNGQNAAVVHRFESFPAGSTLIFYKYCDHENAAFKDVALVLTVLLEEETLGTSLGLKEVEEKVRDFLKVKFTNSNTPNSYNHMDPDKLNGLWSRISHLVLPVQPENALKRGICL
Sequence of Follistatin-related protein 3 (Homo sapiens) (O95633 whole entry, looked up): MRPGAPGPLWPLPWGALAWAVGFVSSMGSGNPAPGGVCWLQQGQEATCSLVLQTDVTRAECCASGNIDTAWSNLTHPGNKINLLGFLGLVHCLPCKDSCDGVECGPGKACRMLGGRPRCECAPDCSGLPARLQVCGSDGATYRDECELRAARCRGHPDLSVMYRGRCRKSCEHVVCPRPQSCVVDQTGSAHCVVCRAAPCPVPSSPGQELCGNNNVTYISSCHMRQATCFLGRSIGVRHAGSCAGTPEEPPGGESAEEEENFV
Sequence of Left-right determination factor 2 (Homo sapiens) (O00292 whole entry, looked up): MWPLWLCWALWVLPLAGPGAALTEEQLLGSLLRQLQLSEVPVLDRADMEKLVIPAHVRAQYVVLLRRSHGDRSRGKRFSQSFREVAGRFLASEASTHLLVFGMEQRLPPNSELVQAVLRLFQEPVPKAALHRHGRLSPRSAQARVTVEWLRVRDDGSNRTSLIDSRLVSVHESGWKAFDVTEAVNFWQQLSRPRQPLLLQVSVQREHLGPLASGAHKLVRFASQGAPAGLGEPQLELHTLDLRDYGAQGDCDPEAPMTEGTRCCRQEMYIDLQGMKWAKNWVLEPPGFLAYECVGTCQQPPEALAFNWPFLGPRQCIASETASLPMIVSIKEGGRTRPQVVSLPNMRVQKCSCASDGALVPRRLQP
Sequence of Dickkopf-related protein 1 (Homo sapiens) (O94907 whole entry, looked up): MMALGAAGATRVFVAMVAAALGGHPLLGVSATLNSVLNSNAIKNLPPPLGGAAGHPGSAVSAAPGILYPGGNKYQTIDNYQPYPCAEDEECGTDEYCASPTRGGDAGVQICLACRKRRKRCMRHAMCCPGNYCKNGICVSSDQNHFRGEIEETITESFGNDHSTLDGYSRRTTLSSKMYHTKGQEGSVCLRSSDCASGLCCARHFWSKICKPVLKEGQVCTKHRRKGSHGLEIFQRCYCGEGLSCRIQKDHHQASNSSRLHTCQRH
Sequence of Epidermal growth factor receptor (Homo sapiens) (P00533 whole entry, looked up): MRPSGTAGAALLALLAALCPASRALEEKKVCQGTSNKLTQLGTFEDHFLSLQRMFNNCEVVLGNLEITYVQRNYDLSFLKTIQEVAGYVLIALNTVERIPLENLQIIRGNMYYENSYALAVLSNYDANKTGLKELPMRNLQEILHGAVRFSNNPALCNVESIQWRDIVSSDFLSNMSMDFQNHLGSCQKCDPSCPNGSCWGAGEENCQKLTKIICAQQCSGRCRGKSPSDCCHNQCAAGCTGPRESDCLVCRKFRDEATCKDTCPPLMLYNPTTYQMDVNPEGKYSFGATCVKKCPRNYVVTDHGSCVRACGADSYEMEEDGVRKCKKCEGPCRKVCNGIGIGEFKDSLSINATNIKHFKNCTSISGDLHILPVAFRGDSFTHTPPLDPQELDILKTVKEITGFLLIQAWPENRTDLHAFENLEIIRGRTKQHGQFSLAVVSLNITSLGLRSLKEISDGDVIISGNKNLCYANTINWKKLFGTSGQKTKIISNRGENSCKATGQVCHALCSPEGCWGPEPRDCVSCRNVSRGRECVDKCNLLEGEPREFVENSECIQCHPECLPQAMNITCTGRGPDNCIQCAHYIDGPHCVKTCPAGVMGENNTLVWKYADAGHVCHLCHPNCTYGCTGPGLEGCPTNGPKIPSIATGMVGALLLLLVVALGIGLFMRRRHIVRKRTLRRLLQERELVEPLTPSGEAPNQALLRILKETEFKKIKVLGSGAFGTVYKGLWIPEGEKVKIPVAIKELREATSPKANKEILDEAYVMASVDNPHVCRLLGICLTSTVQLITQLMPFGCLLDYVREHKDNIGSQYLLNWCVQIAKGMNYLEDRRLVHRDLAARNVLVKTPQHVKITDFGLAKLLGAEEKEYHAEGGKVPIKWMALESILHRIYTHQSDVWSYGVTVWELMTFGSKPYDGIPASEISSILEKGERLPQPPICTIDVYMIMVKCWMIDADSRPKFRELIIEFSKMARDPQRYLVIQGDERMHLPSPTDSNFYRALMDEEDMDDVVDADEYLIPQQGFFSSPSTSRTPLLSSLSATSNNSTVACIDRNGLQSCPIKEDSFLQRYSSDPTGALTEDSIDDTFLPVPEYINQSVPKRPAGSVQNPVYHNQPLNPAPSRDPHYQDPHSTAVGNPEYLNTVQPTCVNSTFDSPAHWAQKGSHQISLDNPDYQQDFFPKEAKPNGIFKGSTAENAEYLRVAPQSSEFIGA

Regarding `COc1ccc(C(O)C2C=CC3C(=O)N(c4ccccc4)C(=O)C3N2Nc2ccccc2)cc1OCc1ccccc1` (stereo not given), the composite z-score is 0.964 in assay [1]; 0.294 in assay [2]; 0.77 in [3]; 1.21 in assay [5]; 1.29 in [6]; -0.0831 in assay [7]. Besides, the composite z-score in [8] was 1.29; in assay [9], -0.0662; in assay [10] it was 0.726; in assay [11], 1.48; in [13], 0.0977; in assay [14] it was 0.552. Moreover, the composite z-score in [15] was determined as 0.734; in assay [16], 0.165; in assay [17] it was 0.123; in assay [18], 1.26; in assay [19], 0.618; in assay [20], 1.4. Also, the z-score in assay [4] is 0.161 (inactive); in assay [12], -0.412.

For the compound `NC(=O)NCC#Cc1ccc2c(c1)[C@]1(C(=O)N2)[C@H](C(=O)O)[C@H]2C(=O)O[C@H](c3ccccc3)[C@H](c3ccccc3)N2[C@@H]1c1ccccc1OCCO`, the composite z-score is 1.37 in assay [1]; 0.689 in assay [2]; 0.677 in assay [3]; 0.991 in assay [5]; 0.558 in assay [6]; 0.363 in [7]. For the same compound, the composite z-score in assay [8] stood at 1.01; in assay [9], 0.351; in [10], 1.4; in [11], 0.497; in assay [13], 0.28; in assay [14], 2.05. The composite z-score in assay [15] was 1.01; in assay [16], 0.0354; in assay [17], -0.412; in assay [18] it was 0.91; in assay [19], 1.45; in assay [20], 3.27. Further, the z-score in [4] was -1.14 (inactive); in assay [12], 0.393.

In the case of `CC(C)C(CO)N1C(=O)[C@]2(C)C3C(=O)OCCC/C=C\[C@H]3OC23C=CCN(c2ccc(Cl)cc2)C(=O)[C@@H]13` (stereo not given in full), the composite z-score in assay [1] is 1.11; in assay [2], -0.095; in [3], 0.38; in assay [5], -0.382; in [6] it was -0.028; in [7], -0.599. For the same compound, the composite z-score was -0.518 in [8]; -0.821 in [9]; 0.717 in assay [10]; 0.964 in [11]; -1.03 in assay [13]; -0.224 in assay [14]. The composite z-score in assay [15] was -0.193; in [16], -0.131; in [17] it was -0.138; in [18], 0.563; in assay [19], -0.0952; in assay [20] it was -0.28. For the same compound, the z-score in [4] was 0.242 (inactive); in [12] it was 0.344.

On to `CC(C)(C)OC(=O)CC[C@@]1(C(=O)O)N=C(c2ccc(OCCCO)cc2)O[C@@H]1c1ccccc1CN=[N+]=[N-]`, for which the composite z-score was 1.16 in assay [1]; 1 in assay [2]; 0.602 in assay [3]; 0.0038 in [5]; 0.396 in assay [6]; -0.207 in assay [7]. Also, the composite z-score is -0.43 in [8]; -0.689 in assay [9]; 1.08 in [10]; 1.31 in assay [11]; -0.677 in [13]; 1.33 in assay [14]. For the same compound, the composite z-score in [15] was 1.09; in [16], 0.145; in assay [17], 0.218; in assay [18] it was -0.1; in assay [19] it was 1.24; in assay [20], 2.78. Also, the z-score in assay [4] was -0.326 (inactive); in assay [12] it was -2.21.

On to `C=CCC(OC(C)=O)[C@@H]1[C@@H](N(Cc2cc3ccccc3o2)C(=O)Cc2ccc(F)cc2)c2cc(OCCCO)ccc2N1C(=O)c1ccc2ccccc2n1` (stereo not given in full), for which the composite z-score in assay [1] is -0.278; in assay [2], -0.106; in assay [3] it was 0.394; in assay [5], -0.0436; in assay [6], -0.497; in [7], 0.112. In addition, the composite z-score was -0.255 in assay [8]; 0.0645 in assay [9]; 1.2 in assay [10]; -0.221 in assay [11]; -0.139 in assay [13]; -0.408 in [14]. The composite z-score in assay [15] was -0.12; in [16] it was 0.0179; in [17] it was -0.426; in assay [18], 0.14; in [19], -0.103; in assay [20], 0.222. Moreover, the z-score is -0.509 (inactive) in assay [4] and 0.476 in assay [12].
